# According to the supplement of paper PMC10933113:
# Where a name gives a salt, the structure may show the parent alone. ± gives the uncertainty stated by the source.
# System: THP-1
# Assay: CD86 surface expression induction over DMSO control (% over DMSO); higher = stronger dendritic cell activation
# Conditions: exposure time: 24 h
# Procedure: (§1)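 hCLAT-like CD54 and CD86 surface expression on THP1 cells after 24 h exposure at a single concentration (highest non-cytotoxic concentration, or 100-200 µM if not cytotoxic). Flow cytometry (iQue) was run on 5,000 live cells.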
row,Structure (SMILES),CD86 surface expression induction
1,CC(C)c1ccc2oc3nc(N)c(C(=O)O)cc3c(=O)c2c1 [Amlexanox] (100 µM),8.56 ± 19
2,CCC1OCC(COc2ccc(Oc3ccccc3)cc2)O1 (centres undefined) [Diofenolan] (10 µM),-18.9 ± 5.4
3,Oc1ccc(/C=C/c2cc(O)cc(O)c2)cc1 [Resveratrol] (100 µM),-3.05 ± 3.9
4,O=c1[nH]sc2cc(Cl)ccc12 [Ticlatone] (10 µM),-7.52 ± 22
5,"O=C(O)c1cc(O)c2ccccc2c1O [1,4-dihydroxy-2-naphthoic acid*] (10 µM)",290 ± 51
6,CCCCCCCC/C=C\CCCCCCCC(=O)N(C)CC(=O)O [Oleyl sarcosine] (100 µM),-14.4 ± 36
7,O=C(O)Cn1c(C(=O)Nc2nc(-c3ccccc3Cl)cs2)cc2ccccc21 [Lintitript] (100 µM),-2.3 ± 0.27
8,C#CCN(C)CCCOc1ccc(Cl)cc1Cl [Clorgyline hydrochloride] (100 µM),-4.71 ± 3.7
9,c1ccc2[nH]c(-c3cscn3)nc2c1 [Thiabendazole] (100 µM),6.44 ± 20
10,"O=[N+]([O-])c1cc(Cl)c(Cl)c(Cl)c1Cl [2,3,4,5-Tetrachloronitrobenzene] (10 µM)",-3.95 ± 2.5

# System: THP-1
# Assay: CD54 surface expression induction over DMSO control (% over DMSO); higher = stronger dendritic cell activation
# Conditions: exposure time: 24 h
# Procedure: as §1
row,Structure (SMILES),CD54 surface expression induction
1,CC(C)c1ccc2oc3nc(N)c(C(=O)O)cc3c(=O)c2c1 [Amlexanox] (100 µM),-5.95 ± 2.7
2,CCC1OCC(COc2ccc(Oc3ccccc3)cc2)O1 (centres undefined) [Diofenolan] (10 µM),-6.06 ± 5.8
3,O=C(CCCCCCC(=O)Nc1ccccc1)NO [Vorinostat (SAHA)] (100 µM),4.99 ± 15
4,O=C(O)CCCCCCCCC(=O)O [Decanedioic acid] (200 µM),-0.56 ± 5.1
5,Oc1ccc(/C=C/c2cc(O)cc(O)c2)cc1 [Resveratrol] (100 µM),1.74 ± 6.8
6,O=C1c2cccc(O)c2C(=O)c2c(O)cccc21 [Danthron] (100 µM),16.5 ± 0.49
7,CC(=O)Oc1ccc(C2(c3ccc(OC(C)=O)cc3)C(=O)Nc3ccccc32)cc1 [Oxyphenisatin acetate] (100 µM),9.56 ± 1.9
8,O=c1cc(-c2ccccc2)oc2cc(O)cc(O)c12 [Chrysin] (100 µM),18.9 ± 1.4
9,O=c1[nH]sc2cc(Cl)ccc12 [Ticlatone] (10 µM),-4.79 ± 7.2
10,CCCCCCCCCCCCOCCO [2-(Dodecyloxy)ethanol] (200 µM),34.2 ± 20
11,O=C(Nc1ncc([N+](=O)[O-])s1)c1cccs1 [Tenonitrozole] (10 µM),-7 ± 4.7
12,"O=C(O)c1cc(O)c2ccccc2c1O [1,4-dihydroxy-2-naphthoic acid*] (10 µM)",374 ± 47
13,O=C(O)Cc1cc(I)c(Oc2cc(I)c(O)c(I)c2)c(I)c1 [Tetrac] (100 µM),8.45 ± 9.3
14,"CC(O)C#CC(C)O (centres undefined) [Hex-3-yne-2,5-diol] (10 µM)",6.05 ± 3.8
15,CCCCCCCC/C=C\CCCCCCCC(=O)N(C)CC(=O)O [Oleyl sarcosine] (100 µM),6.04 ± 0.79
16,CCCCCCCC(=O)Oc1c(Br)cc(C#N)cc1Br [Bromoxynil octanoate] (100 µM),-3.81 ± 2.4
17,O=C(NS(=O)(=O)/C=C/c1cccs1)c1ccc(F)cc1Br (200 µM),4.11 ± 1.7

row,Structure (SMILES),CD54 surface expression induction
1,CCCOc1ccc2[nH]c(NC(=O)OC)nc2c1 [Oxibendazole] (100 µM),-37.7 ± 6.7
2,"C/C=C/C=C/C=O [2,4-Hexadienal] (200 µM)",9.31 ± 6.7
3,CCCCCCCCCCCCCCCC[N+](C)(C)Cc1ccccc1 [Benzylhexadecyldimethylammonium chloride] (10 µM),20.1 ± 7.5
4,"CC(C)c1ccc2cc(C(C)C)ccc2c1 [2,6-Diisopropylnaphthalene] (200 µM)",10.1 ± 1.7
5,Cc1ccc(O)c2ncccc12 [Tiliquinol] (10 µM),26.6 ± 6.2
6,CC1COc2ccccc2N1C(=O)C(Cl)Cl (centres undefined) [Benoxacor] (10 µM),13.4 ± 3.8
7,Nc1ccc2cc3ccccc3cc2c1 [2-Aminoanthracene] (200 µM),-52.5 ± 1.6
8,O=C(O)Cn1c(C(=O)Nc2nc(-c3ccccc3Cl)cs2)cc2ccccc21 [Lintitript] (100 µM),1.24 ± 1.1
9,C#CCN(C)CCCOc1ccc(Cl)cc1Cl [Clorgyline hydrochloride] (100 µM),-7.99 ± 0.71
10,"NC(=S)NC(N)=S [2,4-Dithiobiuret] (200 µM)",15.9 ± 2.6
11,CC(C)NC(=O)c1ccc(C=O)cc1 [N-isopropyl-4-formylbenzamide] (100 µM),-11.6 ± 1.7
12,CCCCCOc1ccccc1/C(=C\SC)n1ccnc1 [Neticonazole] (100 µM),17.2 ± 5
13,CCOc1ccc2nc3cc(N)ccc3c(N)c2c1 [Ethacridine lactate monohydrate] (200 µM),-29.7 ± 6.5
14,c1ccc2[nH]c(-c3cscn3)nc2c1 [Thiabendazole] (100 µM),-2.19 ± 1.1
15,"O=[N+]([O-])c1cc(Cl)c(Cl)c(Cl)c1Cl [2,3,4,5-Tetrachloronitrobenzene] (10 µM)",-4.73 ± 2.7
16,C=CC(=O)OCCOC(=O)CCC(=O)O [4-[2-(Acryloyloxy)ethoxy]-4-oxobutanoic acid] (200 µM),-1.6 ± 8.8
17,O=CC(=O)c1ccccc1 [Phenyl glyoxal] (100 µM),-5.43 ± 7.7
